# TDP-43 yeast inh: TDP-43 toxicity inhibition in yeast; TDP-43 expressing yeast growth rescue, BacTiter-Glo, 24 h; Potency, µM (series often up to 46.1 µM), for the others: top-dose growth rescue (activation), most hits filed as activators; hit rate 1.8% among 410,000; AID 652104; also: % of control where 0% means no effect; nearly all actives have a fitted effect of over 50% in size
#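 In this qHTS, compounds that restore growth of yeast expressing TDP-43 appear as activators. Cells (OD600=0.02, galactose medium, raffinose-pregrown) are incubated with compound 24 hr at 30 deg C and growth is quantified by BacTiter-Glo.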
# Abeta rescue: restores growth of yeast expressing A-beta42 peptide. yeast expressing A-beta42, growth rescue, OD600, 48 h; response scale: 0% DMSO, 100% iron-clioquinol control. Potency, µM (doses to about 46.1 µM), hits mostly activators. hit rate 0.063% among 410,000. AID 1347071; also: nearly all actives have a fitted effect of over 55% in size
#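 Growth rescue measured by 600 nm absorbance after 48 h yeast culture at 30 C with compound. Values normalized between DMSO and an equimolar ferric chloride plus clioquinol control.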
# aSyn yeast inh: rescues yeast growth from alpha-synuclein toxicity; Yeast expressing alpha-synuclein, growth rescue, BacTiter-Glo, 24 h; Potency, µM (highest dose often 46.1 µM), inactives show at the top dose growth rescue (activation), actives largely listed as activators; hit rate 0.14% among 370,000; also: % of control where 0% means no effect; nearly all actives have a fitted effect of over 65% in size
#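 Readout is rescue of growth in alpha-synuclein-expressing yeast, so inhibitors of toxicity appear as activators. Growth after 24 hr at 30 deg C in galactose medium is quantified by luminescence.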
# FUS suppressor: suppressors of FUS proteinopathy in yeast | Potency, µM (doses to about 76.6 µM), hits mostly activators | S. cerevisiae FUS-expressing, growth rescue, OD600, 24 h | hit rate 0.24% among 390,000;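 also: plate controls were DMSO vehicle for no effect and reference control for full effect; nearly all actives have a fitted effect of over 55% in size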
#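 Absorbance at 600 nm, taken 24hr after compound addition, measured rescue of FUS-yeast growth at 30C. Induction used 2% galactose with seeding at OD 0.005. Controls: CP55940 from 92uM final, DMSO only.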
# An asterisk follows results filed as active; i = inactive; ? = inconclusive; nt = no result given; ! = not active in a repeat; [ ] = remark or other dose. A selection: hits, their analogues and other compounds. The true share with any hit is near 2.1%. Calls follow the shape of the dose curve; as a rule, active = well fitted curve in the direction sought with a large enough effect; inconclusive = small, poorly fitted or top-dose-only effect, or another doubt; inactive = no such curve, though single readings can be large; an effect the other way counts as inactive or inconclusive. Potency is read from the fitted curve at half-maximal effect.
SMILES,TDP-43 yeast inh,Abeta rescue,aSyn yeast inh,FUS suppressor
S=C(N/N=C/c1ccc2ncccc2c1)Nc1ccccc1,13µM*,?,5%,i
COc1ccc(/C(O)=C/C(=O)C(=O)Nc2c(C)n(C)n(-c3ccccc3)c2=O)cc1,0%,i,0%,28µM*
Cc1ccccc1C(=O)Oc1ccc(Cl)cc1C(=S)N1CCOCC1,13µM*,i,-9%,i
COc1ccc(Cl)cc1NC(=O)CCc1ccccc1,8.9µM*,i,1%,i
Cc1ccc(NC(=O)c2c(C)nn(-c3ccccc3)c2Cl)cc1,13µM*,i,1%,i
C=CCn1c(C)cc(C(=O)CSc2nnc(NC(C)C)s2)c1C,22%,i,-10%,i
CCC(=O)N1CCc2cc(CNS(=O)(=O)c3ccc(Cl)s3)ccc21,13µM*,i,nt,i
COC(=O)c1sc2nc3c(cc2c1N)C(=O)CC(C)(C)C3,-21%,i,1%,i
Cc1ccc(-c2cnc3c(Nc4cccc(OC(F)(F)C(F)F)c4)nccn23)cc1,9%,i,-17%,i
COCCCCOc1cc2nc(N3CCCN(C)CC3)nc(NC3CCN(C)CC3)c2cc1OC,nt,nt,-7%,nt
CCCCCCCCN1C(=O)[C@H](CC(=O)N2CCOCC2)C[C@@]2(C(=O)OC)CC(C)(C)CC=C12,?,i,?,13µM*
COc1ccccc1N1CCN(c2ncnc3c2cnn3-c2cc(Cl)ccc2C)CC1,?,i,nt,i
COc1ccc(NC(=O)c2cc(-c3cc(F)ccc3OCC3CCCO3)n[nH]2)cc1OC (stereo unspecified),-35%,i,0%,?
CCCC1CCC2(CC1)CCC2OC(=S)Nc1ccccc1 (stereo unspecified),nt,nt,nt,i
O=C(NC(=S)Nc1ccc(N2CCOCC2)c(Cl)c1)c1cccs1,9%,?,-2%,i
CC1CN(c2nc3c(c(=O)n(Cc4ccc(Cl)c(Cl)c4)c(=O)n3C)n2C)CC(C)O1 (stereo unspecified),25µM*,i,10%,?
CCOc1ccccc1-c1nc(-c2ccc(C)nc2OC)no1,20µM*,i,9%,?
C=Cc1ccc(CC2(C)C(=O)Nc3c(Cl)cccc32)cc1 (stereo unspecified),-37%,i,10µM*,i
CCOc1ccc(S(=O)(=O)NCC(c2ccc(N(C)C)cc2)N2CCCC2)cc1 (stereo unspecified),8%,i,nt,i
CCCCNC(=O)NS(=O)(=O)c1ccc(NC(=O)CSc2ncnc3scc(-c4ccc(C)cc4)c23)cc1,nt,nt,nt,i
CCc1nnc(NC(=O)c2nc(S(=O)(=O)Cc3ccc(C)cc3)ncc2Cl)s1,18µM*,i,16%,i
COc1ccc2oc(=O)cc(CN3CCN(c4ccccc4F)CC3)c2c1,6%,i,nt,i
Oc1ccc(C=NN=C2c3ccccc3-c3ccccc32)c(O)c1,11µM*,i,-35%,nt
COc1ccc2sc(N(Cc3cccnc3)C(=O)COc3ccccc3)nc2c1,11%,i,nt,i
Cc1ccc(SCc2nc(-c3ccncc3)no2)cc1,16µM*,i,6%,i
SMILES,TDP-43 yeast inh,Abeta rescue,aSyn yeast inh,FUS suppressor
CC1(c2ccc(F)cc2)OC(=O)c2c1ccc1ccccc21 (stereo unspecified),13µM*,i,-12%,i
COc1ccc(CNC(=O)CSc2ncc3c(n2)-c2ccc(Cl)cc2N(Cc2ccc(F)cc2)S3(=O)=O)cc1OC,3%,i,nt,i
Cc1ccsc1C1Nc2ccc3ncccc3c2C2=C1C(=O)CC(C)(C)C2 (stereo unspecified),-23%,i,2%,13µM*
COc1cccc(/C=C/C(=O)c2cccc([N+](=O)[O-])c2)c1,10%,i,18%,i
CCN1/C(=C(\O)c2ccccc2)C(=O)c2ccccc2S1(=O)=O,?,i,4µM*,i
Cc1cc(C)cc(Cn2c3ccc(NC(=S)NC4CCCCC4)cc3c(=O)n2C)c1,17%,i,-9%,28µM*
CCOC(=O)C1CCN(C(=O)c2oc3ccc4c(c3c2C)C(O)CC2(CCCCC2)O4)CC1 (stereo unspecified),25µM*,i,9%,?
CCOc1nc(Nc2ccc(OC)c(Cl)c2)nc(OCC)n1,14µM*,i,2%,i
O=C(CSc1ccc2c(c1)OCCO2)Nc1ccc(Br)cn1,13µM*,i,2%,i
O=C(Nc1ccccc1F)c1cnn2c1NC(=C1CC1)C=C2C(F)F,nt,nt,-8%,nt
COc1cccc(CC2CC(=O)N(CCc3ccc4c(c3)OCO4)C2=O)c1 (stereo unspecified),20µM*,i,4%,i
COc1ccc(C(=O)/C=C/c2ccc3c(c2)OCCO3)cc1,20µM*,i,0%,i
CC(C)(C)NC(=O)C(C1CC1)n1c(=O)c(-c2cc3ccccc3[nH]2)nc2ccccc21 (stereo unspecified),26%,i,4%,i
c1ccc2c(c1)OCC(c1csc3ncnc(N4CCCCC4)c13)O2 (stereo unspecified),-10%,i,-8%,i
Nc1nc2cc(Cl)c(Br)cc2o1,20µM*,i,3%,nt
O=C(Cc1ccc(S(=O)(=O)N2CCOCC2)s1)Nc1nc2c(s1)CCCC2,-22%,i,-9%,8.9µM*
Oc1ccccc1C=Nn1c(-c2ccccc2F)n[nH]c1=S,nt,nt,nt,i
Cc1ccc(C)c(NC(=S)NCCSc2ccc(Cl)cc2)c1,21%,i,-5%,nt
CCn1c(SCC(=O)Nc2nc(-c3ccc(C)cc3)cs2)nnc1-c1ccccc1,-3%,i,-12%,i
Cc1cc(C=O)c(C)c2c1[nH]c1ccccc12,22%,i,-4%,nt
Cc1ccc(Cc2c(-c3ccc(Cl)cc3)nc3ccc(Cl)cn23)cc1,35µM*,i,6%,i
O=C(O)c1ccc(CNc2ncnc3nc[nH]c23)cc1,nt,nt,-3%,nt
CCCCCCCCN1C(=O)[C@@H](CC(=O)NCc2cccc3ccccc23)C[C@@]2(C(=O)OC)C1=C[C@H](COCc1ccccc1)O[C@@H]2C,nt,nt,nt,i
Cc1cc2n(n1)C(c1ccc3c(c1)OCO3)Nc1c(C)cccc1-2 (stereo unspecified),-15%,i,nt,i
COc1ccc([C@H]2CC(=O)C=C(c3ccc(Cl)cc3C)C2)cc1,18µM*,i,-1%,?
COc1cccc(NC(=O)Nc2nc3ncccn3c2-c2ccc(F)c(F)c2)c1,nt,nt,nt,i
CC1(Cc2ccc3c(c2)OCO3)C(=O)Nc2c(Cl)ccc(Cl)c21 (stereo unspecified),?,i,22µM*,i
Cc1ccc(-c2csc(Nc3ccccn3)n2)cc1,3.2µM*,?,-25%,i

# Compound activity: PubChem, National Center for Advancing Translational Sciences (NCATS)
